Source: the supplement of paper PMC10338343
± gives the standard deviation.

Each sequence was assayed on MILI (PIWIL2) piRISC loaded with piRNA #1 (26 nt) (assay: pre-steady-state target cleavage rate (min^-1); guide: piRNA #1 5'p-UGAGGUAGUAGGUUGUAUAGUAUCCA; MIWI and MILI are mouse PIWI proteins and EfPiwi is from a freshwater sponge; tags in brackets are library labels; higher = faster piRNA-guided slicing of the target). Conditions: auxiliary factor: 500 nM mouse GTSF1.
Procedure, shortened: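 The pre-steady-state cleavage rate came from a burst-and-steady-state fit to pooled data from three Cleave-'n-Seq trials, in which uncleaved targets were sequenced and normalised to depth and to weakly complementary targets. Each reaction held 0.1 nM transcribed, DNA-blocked target RNA library and 1 nM active affinity-purified piRISC carrying one synthetic guide, with or without 500 nM GTSF1 partner protein, in HEPES–potassium acetate buffer at 33 °C for 0–8 or 0–960 min. k3 was capped at 0.0001 min^-1.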

| Sequence | pre-steady-state target cleavage rate |
| --- | --- |
| GGAGACCAUACUAUACUACCUACAACCUCA | 0.185 ± 0.023 |
| GGAGACCUAACUUUACAACCUACUACCUGA | 0.0891 ± 0.041 |
| GGAGUGGAUUCUAUUCAACCUACUACCUCA | 0.165 ± 0.008 |
| GGAGACCUAACUAUAGUACCUACUACCUCA | 0.122 ± 0.022 |
| GGAGACCUAUCUAUACAAGCUACAACCUCA | 0.169 ± 0.015 |
| GGAGACCUAACAAUUCAACCUACUACCUCA | 0.0406 ± 0.013 |
| GGAGACCUAUGUAUACAUCCUACUUCCUCA | 0.0795 ± 0.013 |
| GGAGACGAUAGUAUACAACCAACUACCUCA | 0.00662 ± 0.0036 |
| GGAGACCUUACUAUACAAGCUACUUCCUCA | 0.149 ± 0.021 |
| GGAGACCUAUGUAUAAAACCUACUACCUCA | 0.0488 ± 0.0094 |
| GGAGACCUAUGUAUACAUCCUUCUACCUCA | 0.00859 ± 0.0018 |
| GGAGACCUUACUAUACUACCUACUUCCUCA | 0.119 ± 0.019 |
| GGAGACCUUACUAUAGAACCUACUUCCUCA | 0.00446 ± 0.0033 |
| GGAGACCUAUGAAUACAACCUAGCUACCUCA | 0.00489 ± 0.0025 |
| GGAGACCAUACUAUACAACCUACUCACCUCA | 0.169 ± 0.015 |
| GGAGACCUAUGUUUACAACCUACUUCCUCA | 0.0114 ± 0.0056 |
| GGAGACCAUACUAAACAACCUACAACCUCA | 0.117 ± 0.016 |
| GGAGACCUUACUAAUGAACCUACUACCUCA | 0.00805 ± 0.0017 |
| GGAGACCAUACUAUACAACCUACUCCUCA | 0.0178 ± 0.0057 |
| GGAGACCUAUCUUUACAACCUACUAGCUCA | 0.0374 ± 0.0091 |

| Sequence | pre-steady-state target cleavage rate |
| --- | --- |
| GGAGACGAUACUUAUACAACCUACUACCUCA | 0.139 ± 0.012 |
| GGAGACCUAUGAUAACAACCUACUACCGCA | 0.00318 ± 0.003 |
| GGAGACCUAUGAUUACAAGCUACUACCUGA | 0.0183 ± 0.0056 |
| GGAGACCUAUGAAUACAACGUACUACCUCA | 0.00541 ± 0.0019 |
| GGAGUGGAUUCUAAACAACCUACUACCUCA | 0.143 ± 0.0089 |
| GGAGACCUAUGAUAUGUUGGUACUACCUCA [g2:g10:cont:t1A] | < 0.0001 |
| GGAGACCUAUGAUAAUCAACCUACUACCUCA | 0.00294 ± 0.0029 |
| GGAGACCUAUGAUAUCAACCUACAACGUCA | < 0.0001 |
| GGAGACCUAUGUAUACAACCUACUAGCUCA | 0.0155 ± 0.0035 |
| GGAGACCUAUCUAUUCAACCUACUAGCUCA | 0.0826 ± 0.014 |
| GGAGACCUAUGAUAUGUUGCUACUCCCUCA | < 0.0001 |
| GGAGUGUAUACUAUACAACCUACUACCUCA | 0.167 ± 0.0094 |
| GGAGACCUUACAAUACAACCUACUUCCUCA | 0.0632 ± 0.014 |
| GGAGACCUAACUAUUCAACCUACUACCUGA | 0.0858 ± 0.03 |
| GGAGACCUAUGUAUACAACCUACUUCCACA | 0.0135 ± 0.0034 |
| GGAGACGUUACUAUUCAACCUACUACCUCA | 0.168 ± 0.011 |
| GGAGACCUAUGAUAUGUUCCUACUACCAUCA | < 0.0001 |
| GGAGACCUAUGAUUACAAACUACUACCUCA | 0.0225 ± 0.0059 |
| GGAGACCUAUCUAUACAACGUACUACGUCA | 0.00657 ± 0.0026 |
| GGAGACCUUAGUAUACUACCUACUACCUCA | 0.0896 ± 0.012 |
